The list is not random: actives were taken first. Their share in the collection is about 1.6%.
KCNQ2 block = inhibitors of rat KCNQ2 potassium channel. CHO-K1 KCNQ2, FluxOR thallium flux, 20 min; hits give low values. O88943. 310,000 compounds, 1.1% hits. B-score at 10 µM;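 active means fluorescence ratio B-score at most minus 3 library SDs, with starting brightness B-score within 2 library SDs, cut at about -5.5 in these data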
KCNQ2 enhance = potentiators of rat KCNQ2 potassium channel. AID 2239. B-score at 10 µM. CHO-K1 KCNQ2, FluxOR thallium flux fluorescence; hits give high values. 310,000 compounds, 0.54% hits;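 active means fluorescence ratio B-score at least 3 SD of library B-scores, with initial fluorescence B-score within 3 of them, cut at about 5.3 in these data; same plate scores as AID 2156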;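 further: B-score of peak minus minimum over baseline fluorescence ratio after K+ and Tl+ stimulus; positive B-score means potentiation of KCNQ2 with more thallium influx and brighter signal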
Kir21 conf inh = confirmation of mouse Kir2.1 potassium channel inhibitors; Kir2.1-expressing cells, FluxOR thallium flux fluorescence; hits give low values; 2,300 compounds, 41% hits; shares compounds with KCNQ2 enhance; Tl flux remaining, % of negative control (hits give low values), % at 10 µM;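 active means Primary-screen hit whose thallium flux fell at least 3 control SD below untreated wells in both duplicates, with normal baseline fluorescence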;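 further: 0% = blank wells without stimulus and 100% = stimulated no-compound controls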
Target sequence (P35561 whole entry, looked up): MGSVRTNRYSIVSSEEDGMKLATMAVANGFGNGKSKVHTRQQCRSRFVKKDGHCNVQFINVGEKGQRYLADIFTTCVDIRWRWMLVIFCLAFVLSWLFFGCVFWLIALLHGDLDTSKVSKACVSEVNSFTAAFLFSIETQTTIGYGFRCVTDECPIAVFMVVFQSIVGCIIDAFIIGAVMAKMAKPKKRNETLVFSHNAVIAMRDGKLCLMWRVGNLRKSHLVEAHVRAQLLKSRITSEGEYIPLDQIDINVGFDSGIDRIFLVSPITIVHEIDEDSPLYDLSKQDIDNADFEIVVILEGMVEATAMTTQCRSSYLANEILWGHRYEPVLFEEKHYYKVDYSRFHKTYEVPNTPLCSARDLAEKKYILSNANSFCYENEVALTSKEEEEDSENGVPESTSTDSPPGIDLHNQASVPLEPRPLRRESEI
HEK293 Tl flux = counter-screen for Kir2.1 inhibitors: effect in parental HEK293 cells. shares compounds with KCNQ2 enhance. FluxOR signal as % of negative control (100 = no effect), % at 10 µM. 2,300 compounds, 19% hits. FluxOR thallium flux fluorescence; 0% = unstimulated blank wells;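 active means dye signal at least 3 control SD above or below untreated wells in both duplicates, raw fluorescence within 3, either direction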;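 further: percent is based on the flux ratio of peak minus minimum fluorescence over baseline F0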
CHO-K1 Tl ctr = parental CHO-K1 activity in KCNQ2 potentiator counter-screen | shares compounds with KCNQ2 enhance | parental CHO-K1 cells, FluxOR thallium flux fluorescence; zero = vehicle mean+3SD, 100% = vehicle-minus-blank window | activity increase over 3SD of controls, % at 10 µM | 1,200 compounds, 43% hits;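 active means signal rise of at least 3 SD above the untreated control mean, in both duplicate wells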;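 further: counter screen of KCNQ2 potentiator hits so any rise reflects channel-independent effects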
KCNQ1 pot spec = selectivity of KCNQ2 potentiators: effect on human KCNQ1. CHO KCNQ1 stable, FluxOR thallium flux fluorescence; beyond 3SD, as % of vehicle-control signal. shares compounds with KCNQ2 enhance. AID 2283. 1,200 compounds, 28% hits. activation over 3SD threshold, % at 10 µM;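 active means fluorescence ratio rise of at least 3 SD of vehicle wells above their mean, in both replicate wells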;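 further: 0% = vehicle mean plus 3 SD and 100% = vehicle minus unstimulated blank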
KCNQ2 pot confirm = rat KCNQ2 channel potentiator confirmation | 1,200 compounds, 68% hits | AID 2287 | CHO-KCNQ2 cells, FluxOR thallium flux fluorescence | shares compounds with KCNQ2 enhance | potentiation, less the hit threshold, % at 10 µM;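 active means fluorescence ratio rising 3 SD or more over the vehicle control mean in both replicates, plus primary screen hit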;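 further: peak minus minimum thallium fluorescence divided by baseline after K/Tl stimulus; 0% = vehicle mean plus 3 SD and 100% = vehicle minus unstimulated blank difference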
Kir2-1 sel = tests whether KCNQ2 potentiators also affect mouse Kir2.1; shares compounds with KCNQ2 enhance; HEK293 Kir2.1, FluxOR thallium flux fluorescence; activity over 3SD threshold, % at 10 µM; 1,200 compounds, 2% hits; AID 2345;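 active means fluorescence ratio rise of at least 3 SD above the vehicle-control mean, seen in both replicates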;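 further: 0% = vehicle mean plus 3 SD and 100% = vehicle minus no-stimulus blank window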
KCNQ2 W236L pot = potentiates the retigabine-insensitive rat KCNQ2 W236L mutant channel; shares compounds with KCNQ2 enhance; CHO KCNQ2-W236L, automated patch clamp current; current increase over 3SD of negative controls (%), hits give high values, % at 25 µM; 940 compounds, 10% hits; AID 2558;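 active means current increase at least 3 SD of the untreated controls above them in both duplicate recordings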
* marks the source's active call; other numbers are inactive results; i = inactive; x = not tested or not shown.

SMILES	KCNQ2 block	KCNQ2 enhance	Kir21 conf inh	HEK293 Tl flux	others
COC(=O)c1cn(NC(=O)c2cccc(F)c2)c(=O)c2ccccc12	i	x	x	x
CC(C)CC(C(=O)NC1CCCCC1)N(Cc1ccccc1)C(=O)c1snc(C(N)=O)c1N (configuration not stated)	i	x	x	x
CCn1cc(/C=C(\NC(=O)c2ccc(OC)c(OC)c2)C(=O)NCCCN2CCOCC2)c2ccccc21	i	2.9	x	x
COc1ccc(NC(=O)c2nn(C34CC5CC(CC(C5)C3)C4)cc2[N+](=O)[O-])cc1	i	0.35	x	x
O=C(CN1CCN(c2ccc(Cl)cc2)CC1)Nc1cccc(F)c1	i	x	x	x
COc1ccc(NC(=O)CCCC(=O)c2ccccc2)c(OC)c1	i	x	x	x
CCN(CC)S(=O)(=O)c1ccc(N2CCOCC2)c(NC(=O)CCOc2ccccc2)c1	i	x	x	x
Cc1noc(COc2ccccc2OCC(N)=O)n1	i	0.01	x	x
COc1ccc(CNC(=O)[C@H](C)NC(=O)[C@@H]2Cc3ccccc3CN2)cc1	i	x	x	x
COc1ccc(CCC(=O)NCCS(=O)(=O)N2CCN(c3ccccc3OC)CC2)cc1	i	1.9	x	x
Cc1ccc(C(C)C)c(OCC(O)CN(C)Cc2ccccc2)c1 (configuration not stated)	i	x	20%*	i
COc1ccc(C(C)C)cc1S(=O)(=O)N1CCN(C)CC1	i	13*	i	i	CHO-K1 Tl ctr=48*;KCNQ1 pot spec=-9;KCNQ2 pot confirm=-18;Kir2-1 sel=-36
Cc1cccc(NC(=S)NCC(C)CSc2ccc(Cl)cc2)c1 (configuration not stated)	i	2	x	x
Cc1cc(Cl)c(S(=O)(=O)N2CCN(c3ccc(F)cc3)CC2)cc1OCC(=O)NC1CCCCC1	i	16*	i	i	CHO-K1 Tl ctr=53*;KCNQ1 pot spec=-11;KCNQ2 pot confirm=60*;Kir2-1 sel=-39;KCNQ2 W236L pot=i
Cc1ccc(NC(=S)NCc2ccc(F)cc2)c(C)c1	i	5.5*	i	i	CHO-K1 Tl ctr=-7;KCNQ1 pot spec=-8;KCNQ2 pot confirm=42*;Kir2-1 sel=-53;KCNQ2 W236L pot=i
NC(=O)c1cccc(CC(=O)c2ccccc2)c1	i	x	x	x
Cc1ccc(OCC(O)CNC2CCCC2)c(C)c1 (configuration not stated)	i	x	x	x
COc1ccc(OC)c(NC(=O)C(=O)NNC(=O)COc2ccc(Br)cc2C)c1	i	17*	i	350%*	CHO-K1 Tl ctr=-8;KCNQ1 pot spec=12*;KCNQ2 pot confirm=68*;Kir2-1 sel=-15;KCNQ2 W236L pot=i
Cc1cc(S(=O)(=O)Nc2cc(C)c(O)c(C)c2)c(C)s1	i	x	72%*	i
CCOc1cc(CNCC(C)C)cc(Cl)c1OCc1ccccc1	i	x	20%*	i
CCOc1ccc(N(CC(=O)NC(C)(C)C)C(=O)CCC(=O)Nc2nccs2)cc1	i	1.1	x	x
C=CCNC(=O)C1CC(=O)N(c2ccc(OCC(=O)Nc3ccc(Cl)cc3)cc2)C1 (configuration not stated)	i	x	x	x
O=C(N=C1SC2CS(=O)(=O)CC2N1c1ccc(F)c(Cl)c1)C1CCCO1 (configuration not stated)	i	0.08	x	x
O=C(c1ccc(Cl)c(S(=O)(=O)N2CCCCCC2)c1)N1CCN(c2ccccc2O)CC1	i	0.04	x	x
CCCCNC(=S)Nc1ccc(Oc2ccccc2)cc1	i	x	x	x
SMILES	KCNQ2 block	KCNQ2 enhance	Kir21 conf inh	HEK293 Tl flux	others
Nc1sc(-c2ccccc2)n[n+]1Cc1cccc2cccnc12	i	x	i	i
CCOc1ccc(NC(=S)NC(=O)c2cncc(Br)c2)cc1	i	0.03	x	x
O=Cc1cccn1Cc1ccccc1[N+](=O)[O-]	i	x	x	x
CCOC(=O)COc1ccc2ccccc2c1/C=C/[N+](=O)[O-]	i	x	x	x
O=C(Cc1ccccc1)Nc1ccccc1N1CCCC1	i	13*	x	x	CHO-K1 Tl ctr=-15;KCNQ1 pot spec=-10;KCNQ2 pot confirm=54*;Kir2-1 sel=-81;KCNQ2 W236L pot=i
C#CCNC(=O)C1=C[C@@H](c2ccc(C#C)cc2)C[C@@H](OCc2ccc(CO)cc2)O1	i	x	66%*	i
COC(=O)Cc1ccc(NC(=S)N2CCCC(CO)C2)cc1 (configuration not stated)	i	1	x	x
CC(C)C(=O)NC(=S)N(Cc1ccccc1)Cc1ccccc1	i	x	x	x
O=C(C(Cc1ccccc1)n1cccc1)N1CCN(c2ccccc2)CC1 (configuration not stated)	i	x	x	x
O=C(Cc1ccc(Br)cc1)Nc1ccccc1N1CCCC1	i	18*	i	i	CHO-K1 Tl ctr=-32;KCNQ1 pot spec=-28;KCNQ2 pot confirm=52*;Kir2-1 sel=-56;KCNQ2 W236L pot=i
CCOC(=O)C1CCCN(CCC(=O)Nc2cccc(Cl)c2C)C1 (configuration not stated)	i	0.2	x	x
Cc1ccc(C(=O)NCCCNC(=O)Cc2ccc(Cl)cc2)cn1	i	0.85	x	x
CN(CC1CCOCC1)C(=O)CC1C(=O)NCCN1Cc1ccc(-c2ccccc2)cc1 (configuration not stated)	i	x	x	x
Oc1ccccc1Nc1nc(NCc2ccccc2)c2ccccc2n1	i	x	x	x
Cc1ccoc1C(=O)Nc1ccc2ccccc2c1	i	19*	i	i	CHO-K1 Tl ctr=49*;KCNQ1 pot spec=-17;KCNQ2 pot confirm=75*;Kir2-1 sel=-18;KCNQ2 W236L pot=i
CCCCC(Nc1ncnc2ccccc12)C(=O)O (configuration not stated)	i	7.7*	i	i	CHO-K1 Tl ctr=-4;KCNQ1 pot spec=-11;KCNQ2 pot confirm=-24;Kir2-1 sel=-43
CCc1nnc(NS(=O)(=O)c2ccc(N=Cc3c(C)[nH]n(-c4ccc(Cl)cc4)c3=O)cc2)s1	i	2.1	x	x
CCN(c1nc(N)c(C(=O)N=C(N)N)nc1Cl)C(C)C	i	5.3*	42%*	i	CHO-K1 Tl ctr=9.8*;KCNQ1 pot spec=-9;KCNQ2 pot confirm=-2;Kir2-1 sel=-94;KCNQ2 W236L pot=i
C/C(=N\NC(=O)CNc1cccc(C(F)(F)F)c1)c1ccc(Br)cc1	i	x	x	x
O=C(NCCc1ccccc1)C(=O)NCC1OCCCN1S(=O)(=O)c1cccs1 (configuration not stated)	i	x	x	x
Cc1cc(C(C)(C)C)cc(C)c1Cn1c2[n+](c3ccc(C(F)(F)F)cc31)CCCCC2	i	x	46%*	i
COc1ccc(C(=O)COC(=O)CCNS(=O)(=O)c2ccccc2)c(OC)c1	i	0.19	x	x
Cc1ccc(C23CC4CC(CC(CN)(C4)C2)C3)cc1	i	x	39%*	i
CCOC(=O)C1CCN(Cc2cccc(OCc3ccccc3)c2)CC1	i	x	20%*	i
Cc1ccc(-n2nc3c(=O)n(CCCC(=O)NCc4cccc(F)c4)nc(C)c3c2C)cc1	i	x	x	x
CC(=O)C1=C(C)NC(SCC(N)=O)=C(C#N)C1CC(C)C (configuration not stated)	i	x	x	x
O=C(CSc1nc(-c2ccco2)cc(C(F)(F)F)n1)N1CCN(Cc2ccccc2)CC1	i	23*	i	i	CHO-K1 Tl ctr=81*;KCNQ1 pot spec=-3;KCNQ2 pot confirm=42*;Kir2-1 sel=-47;KCNQ2 W236L pot=i

Bioassay records: PubChem, Johns Hopkins Ion Channel Center
